Test results reported in PubChem BioAssay (NCI).
The panel holds about 83,000 compounds, 20% with a hit somewhere; the sample as a whole holds those more often.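 Each cell line was grown in a 96-well plate and treated with one concentration of compound for 48 hours. Values below 10 were considered active.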 Unmarked numbers belong to inactive results. Active and inactive are the calls of the source.

Experiments:
Assay in all cases: NCI-60 one-dose screen, 48 h (100 = growth as untreated, 0 = no growth, -100 = all killed)
Details in all cases: 10 µM unless noted
NCI-H23 lung = test system: NCI-H23 lung
NCI-H226 lung = test system: NCI-H226 lung
NCI-H322M lung = test system: NCI-H322M lung
HOP-62 NSCLC = test system: HOP-62 NSCLC
NCI-H460 lung = test system: NCI-H460 lung
HOP-92 NSCLC = test system: HOP-92 NSCLC
NCI-H522 lung = test system: NCI-H522 lung
A549/ATCC NSCLC = test system: A549/ATCC NSCLC
786-0 renal = test system: 786-0 renal
COLO 205 colon = test system: COLO 205 colon

SMILES | growth (NCI-H23 lung) | growth (NCI-H226 lung) | growth (NCI-H322M lung) | growth (HOP-62 NSCLC) | growth (NCI-H460 lung) | growth (HOP-92 NSCLC) | growth (NCI-H522 lung) | growth (A549/ATCC NSCLC) | growth (786-0 renal) | growth (COLO 205 colon)
C=C1CC[C@@H]2[C@](C)(COC(C)=O)[C@H](OC(C)=O)CC[C@@]2(C)[C@@H]1CC(Nc1ccc(S(=O)(=O)Nc2nc(C)cc(C)n2)cc1)C1=CCOC1=O (stereo not given in full) | 84.3% | 86.7% | 97.2% | 103% | 90.3% | 90.1% | 22% | 65.3% | 103% | 77%
COc1cc2c(c(OC)c1OC)-c1ccc(N=NC(N)=S)c(=O)cc1[C@@H](NC(C)=O)CC2 | 1.29% (active) | 41.8% | 36.5% | 7.96% (active) | 3.1% (active) | 69.6% | -59.8% (active) | 15% | 9.81% (active) | -73.6% (active)
CCN(CC)CCCNc1cc(OC)cc2nc3cc(Cl)ccc3nc12 | -46.7% (active) | -20.8% (active) | -0.828% (active) | -47.3% (active) | -16.2% (active) | -9.1% (active) | -63.2% (active) | -52.4% (active) | 2.95% (active) | -99.3% (active)
COc1ncc(-c2ccc3ncnc(Nc4cccc(Cl)c4)c3c2)cc1NS(C)(=O)=O | 37.4% | 47.2% | -6.97% (active) | 56.6% | 28.3% | -14.7% (active) | 33.3% | 15.8% | 46.2% | 41.5%
O=C(/C=C\c1ccc2ccccc2n1)c1cc(Cl)ccc1O | 63.2% | 58.7% | 86.1% | 97.8% | 78.9% | 52.3% | 94.8% | 104% | 75.4% | 115%
C=C1C(=O)O[C@H]2[C@H]1CC/C(Cn1cc(Cc3c[nH]c4ccccc34)nn1)=C\CC[C@@]1(C)O[C@@H]21 | 37.1% | 79.7% | 85.1% | 76.7% | 79.7% | -8.55% (active) | -79.2% (active) | 57.9% | -9.3% (active) | -68.1% (active)
C=C1CCC2C3(C)COC(c4ccccc4Br)OC3CCC2(C)C1C/C=C1/C(=O)OCC1OC(C)=O (stereo not given) | -47.7% (active) | -58.3% (active) | 21.7% | 11.5% | 1.8% (active) | 1.59% (active) | -52.7% (active) | 22.7% | -72.8% (active) | -76.7% (active)
CCOC(=O)c1cnc2ccc(OC)cc2c1Nc1cccc(S(=O)(=O)NC)c1 | 91.8% | 108% | 99.8% | 99.6% | 114% | 112% | 99.8% | 103% | 77.1% | 134%
Cc1ccc2c(c1)n([O-])c1cc(Cl)ccc1[n+]2=O | 97% | 104% | 115% | 103% | 114% | 81.9% | 89.2% | 98.9% | 91.3% | 108%
Cc1cc2cc3cc(C)c(N(C)C)cc3nc2cc1N(C)C | 23.9% | 54.8% | 22.3% | 23.1% | 8.26% (active) | -37% (active) | -11.7% (active) | 7.53% (active) | 28% | -23.8% (active)
c1ccc2c(Nc3cccc4ccccc34)cccc2c1 | 73.4% | 72.3% | 103% | 56.3% | 42.9% | 28.1% | 46.4% | 48.1% | 81.2% | 58.3%
COc1cc(C(=O)/C=C/c2c(C)n([O-])c3ccc(C)cc3[n+]2=O)cc(OC)c1OC | 42.2% | 72.7% | 97.9% | 102% | 88.4% | 64.5% | -81.8% (active) | 85.8% | 74% | -36.6% (active)
Clc1nc(Cl)c2c3c(sc2n1)CCCC3 | 32.5% | 3.63% (active) | 90.2% | 91.4% | 109% | 103% | 7.65% (active) | 120% | 96.1% | 5.1% (active)
COc1cc(OC)c(/C=C/C(=O)c2c(OC)cc(OC)cc2OC)c(OC)c1 | 6.77% (active) | 36.1% | 21.4% | 27% | 5.86% (active) | 130% | 2.82% (active) | 25.1% | 29% | -6.76% (active)
CN1CCN(Cc2ccc(NC(=O)c3cncc(C#Cc4c(N)ncc5ccc(C#N)cc45)c3)cc2C(F)(F)F)CC1 | 47% | 3.8% (active) | -29.2% (active) | 58.4% | -73.8% (active) | 13.9% | -53.7% (active) | -65.6% (active) | -59.6% (active) | 21.2%
NC(CC(=O)O)C(=O)OCc1ccccc1 (stereo not given) | 104% | 95.1% | 84.2% | 86.7% | 103% | 86.3% | 84.3% | 105% | 98.6% | 106%
O=C(/C=C/c1ccc(B(O)O)cc1)/C=C/c1ccc(B(O)O)cc1 | 62.4% | 78.1% | 80.9% | 105% | 57.5% | 82.6% | 72.4% | 41.4% | -72.5% (active) | 36.8%
CC1=C(C)C(=O)OC([C@](C)(O)[C@]2(O)CC[C@@]3(O)[C@@H]4C[C@H]5O[C@]56CC=CC(=O)[C@]6(C)[C@H]4CC[C@]23COC(=O)c2ccc(C)o2)C1 (stereo not given in full) | -45% (active) | -20.9% (active) | -63% (active) | -73.8% (active) | -57.1% (active) | -58.7% (active) | -68.7% (active) | 4.97% (active) | -64.1% (active) | -72.1% (active)
OC(c1cc(-c2ccccc2)nc2ccc(Cl)cc12)C1CCCCN1 (stereo not given) | 66.9% | 71.3% | 41.8% | 93.3% | -16.8% (active) | 6.52% (active) | 59.7% | 21.7% | 66.8% | -60.9% (active)
COC1C/C(=N\O)C2OC(c3ccccc3)OCC2O1 (stereo not given) | 101% | 103% | 99.9% | 114% | 112% | 90.7% | 97.3% | 88.3% | 104% | 107%
Oc1ccccc1N=Cc1c(O)ccc2ccccc12 | 88.2% | 87.3% | 82.6% | 83.7% | 81.3% | 58.3% | 81% | 95.4% | 86.2% | 108%
C=C1CC2(OC1=O)C(=O)Nc1ccccc12 (stereo not given) | 67.7% | 72.9% | 93.8% | 108% | 77.8% | 9.19% (active) | -45.7% (active) | 100% | 76.2% | 10.3%
COc1cnc2c(c1)C(=O)c1c-2n(CCCBr)c(=O)c2cc([N+](=O)[O-])ccc12 | -5.87% (active) | -1.66% (active) | 15.5% | 3.86% (active) | 2.4% (active) | 26.5% | -18.4% (active) | 2.68% (active) | 5.26% (active) | -26.2% (active)
CCN(CC)CCCCNc1ccc(NCCCCN(CC)CC)c2c1C(=O)c1ccccc1C2=O | 77.5% | 113% | 110% | 101% | 57.4% | 55.5% | 96.6% | 56.6% | 82% | 76.1%
Cc1ccc(-c2nc(/C=N/Nc3cc(C)nc4ccc(Br)cc34)c(C)o2)cc1 | 79.2% | 86.6% | -36.8% (active) | 97.7% | -81% (active) | 18.9% | -67.1% (active) | -56.1% (active) | -67% (active) | -68.6% (active)
COc1ccc(CNc2nccnn2)cc1 | 94.6% | 92% | 103% | 98.6% | 106% | 108% | 85.4% | 96.9% | 107% | 95%
C#Cc1nc2ccccc2c(=O)[nH]1 | 29.9% | -58.8% (active) | 29.5% | -6.19% (active) | 11.1% | -45.8% (active) | -71.9% (active) | 4.37% (active) | -64.7% (active) | -74.3% (active)
N#Cc1c(N)nc(N)nc1Nc1ccc(Br)cc1 | 102% | 83.9% | 89.9% | 119% | 96.7% | 92.3% | 70.9% | 78.2% | 123% | 135%
